Each structure is given as a SMILES string. In all, about 320,000 compounds went through this assay and about 1,300 (0.41%) were called active. Another 3% or so got no clear call; they are omitted. How the calls were made is not given here. The list is a sample of the results. Results with a measured potency or affinity are listed apart.

A short description of this assay: growth inhibition of non-replicating M. tuberculosis (AID 488890).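 Further: plate controls were DMSO cells for no effect and high antibiotic wells for full effect.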 Particulars: Mycobacterium tuberculosis non-replicating, at 25 µM, stronger effect = higher value.
As for `O=C(Nc1cccc(S(=O)(=O)N2CCCCCC2)c1)C1CCC1`, the inhibition is -14%. As to `COc1ccc(OCC(=O)NNC(=O)C(=O)Nc2ccccc2)cc1`, the inhibition was 75.3%. For `COc1ccc(NC(=O)C(=O)NNC(=O)COc2ccc(OC)cc2)cc1`, the inhibition is 6.66%. Regarding `CCc1ccc(NC(=O)Nc2cccc(OC)c2)cc1`, the inhibition was found to be 60.4%. Take `COc1ccc(OCC(=O)NNC(=O)C(=O)Nc2ccc(C)cc2)cc1`: the inhibition was found to be 7.2%.

As for `COC(=O)c1ccc(NC(=O)c2cccc(OC)c2)cc1`, the inhibition came out at 27.8%.

As for `CCc1ccc(NC(=O)COc2cccc(-n3cnnn3)c2)cc1`, the inhibition was found to be 23.8%. The figure for `CCCC(c1nnnn1Cc1ccco1)N1CCC(C(N)=O)CC1` (stereo not given) is -17.6%; for `Cc1ccc(CN2CCSc3ccc(C(=O)NCc4ccccn4)cc32)cc1` it is 29.8%; for `CC(=O)Nc1cccc(NC(=O)c2cc(-c3cccnc3)nc3ccc(Cl)cc23)c1` it is 14.7%. As to `CCc1ccc(N(CC(=O)NCc2ccco2)C(=O)CCC(=O)Nc2ccccn2)cc1`, the inhibition was -13.9%. To `CCC(C)c1ccc(O)c(NC(=O)c2cccnc2)c1` (stereo not given) belongs 5.33%; to `CCC(C)c1ccc(O)c(N)c1` (stereo not given), 1.15%.

With `CC(C)CN(C(=O)COC(=O)C1=COCCO1)c1c(N)n(Cc2ccccc2)c(=O)[nH]c1=O`, the inhibition worked out at 0.83%. To `O=C(CC1SC(N2CCOCC2)=NC1=O)Nc1cccc(C(F)(F)F)c1` (stereo not given) belongs 9.06%; to `COc1cccc(NC(=O)CCN2C(=O)c3ccc([N+](=O)[O-])cc3C2=O)c1`, -4.23%. Regarding `C=CCN1C(=O)C(CC(=O)Nc2ccccc2)S/C1=N/c1nccs1` (stereo not given), the inhibition is -1.19%.

Take `Cc1cc(C)n(-c2nnc(C)c(=O)[nH]2)n1`: the inhibition is 1.82%. For the compound `Cc1cc(=O)[nH]c(N2CCCC2)n1`, the inhibition is -4.14%. As for `CCc1c(C)nc(SCc2cccnc2)[nH]c1=O`, the inhibition is -9.77%. Turning to `Cc1nn(-c2cccc3cccnc23)c(=O)c2ccccc12`, the inhibition was 0.08%.

`O=C(Cc1ccc([N+](=O)[O-])cc1)N1CCCCCC1`: the inhibition stood at 5.47%. On to `O=C(c1ccc(Oc2ccc([N+](=O)[O-])cc2)cc1)N1CCCCCC1`, for which the inhibition worked out at 65.4%. `Cc1ccccc1NC(=O)c1cccc(S(=O)(=O)N2CCOCC2)c1`: the inhibition is -10.8%. As to `OC(C#CCN1CCCC1)c1ccccc1` (stereo not given), the inhibition was -3.04%. For `c1csc(CN2CCOCC2)c1`, the inhibition is -3.64%. In the case of `COc1cc(C(=S)N2CCN(C(c3ccccc3)c3ccccc3)CC2)cc(OC)c1O`, the inhibition was 12.6%.

Consider `CCCc1cc(=O)oc2c(C)c(OCC(=O)N3CCC[C@@H]3C(=O)O)ccc12`, for which the inhibition is -11.2%. `CCOC(=O)/C(=N\Nc1cc(Cl)ccc1Cl)N1CCN(CC)CC1`: the inhibition came out at 46%. Consider `COc1ccc(CN2C(=O)C(O)(CC(=O)c3ccc4c(c3)OCO4)c3ccccc32)cc1OC` (stereo not given), for which the inhibition was 12.6%. Consider `Cc1[nH]c2ccccc2c1C(=O)NS(=O)(=O)Nc1ccc(F)cc1`, for which the inhibition was -2.71%. As to `COc1ccccc1Oc1ccc(NC(=O)Cc2ccccc2)cc1`, the inhibition was determined as 19.6%. The figure for `O=c1ccc(=O)n(-c2ccccc2)[nH]1` is 20%; for `O=c1[nH][nH]c(=O)n1-c1ccccc1` it is -3.31%; for `CCOC(=O)c1cn(Cc2ccccc2)nn1` it is 74.6%. As for `CCOC(=O)c1cn(Cc2ccc(C)cc2)nn1`, the inhibition was 75.3%. Take `CCc1nnc(NC(=O)CSc2nncc(=O)n2N)s1`: the inhibition was -12.3%. On to `Cn1cnnc1SCCNS(=O)(=O)c1ccccc1`, for which the inhibition worked out at 2.23%. Consider `CCOC(=O)c1c(C)[nH]c(C(=O)OCC(=O)NCc2ccc(C)cc2)c1C`, for which the inhibition was -10.5%. As to `C/C(CC(=O)Nc1ccc(N(C)C)cc1)=N\NC(=O)c1ccc(F)cc1`, the inhibition turned out to be 8.75%. For `C/C(CC(=O)Nc1ccc(N(C)C)cc1)=N\NC(=O)c1ccc(Cl)cc1`, the inhibition was determined as 8%. As for `Cc1cc(C)c(S(=O)(=O)NCC(=O)NCc2ccco2)c(C)c1`, the inhibition is 0.05%. For the compound `COC1C(C)=C(C)C(=O)N1Cc1ccccc1` (stereo not given), the inhibition was -5.86%.

Consider `C/C(=N\O)c1cc(Cl)cc(Cl)c1O`, for which the inhibition came to 19%. Consider `C/C(=N\O)c1ccc(Cl)cc1Cl`, for which the inhibition is 1.76%. Consider `CCCCC(=O)N=c1sc2cc(S(C)(=O)=O)ccc2n1C`, for which the inhibition was -0.02%. For `COc1cccc(C(=O)Nc2cccc(-c3nnc(-c4ccccc4)o3)c2)c1`, the inhibition was -7.83%. The figure for `O=C(Nc1nnc(-c2ccc(F)cc2)o1)c1cccc([N+](=O)[O-])c1` is -8.79%; for `O=C(Nc1nnc(-c2cccnc2)o1)c1ccccc1Cl` it is 35.5%. As to `O=C(Nc1ccc(F)cc1)c1cc(Cl)sc1Cl`, the inhibition stood at 70.7%. For the compound `O=C(Nc1nnc(-c2ccccc2)o1)c1cc(Cl)sc1Cl`, the inhibition was 9.95%. On to `CS(=O)(=O)c1cccc(-c2nnc(NC(=O)c3ccc4ncsc4c3)o2)c1`, for which the inhibition was -2.94%. As to `COC(=O)c1ccc(C(=O)Nc2nnc(-c3cccnc3)o2)cc1`, the inhibition turned out to be 7.58%. Turning to `CS(=O)(=O)c1ccccc1-c1nnc(NC(=O)c2ccc3ncsc3c2)o1`, the inhibition worked out at 10.1%. Regarding `O=C1CC(N2CCC(c3nc4ccccc4[nH]3)CC2)C(=O)N1c1cccc(F)c1` (stereo not given), the inhibition worked out at 20.2%.

In the case of `CCOC(=O)Cn1c(=NC(=O)CSC(C)=O)sc2cc(F)ccc21`, the inhibition stood at 30.8%. For `Cc1nc(OCc2c(C)noc2C)c2ccccc2n1`, the inhibition is -6.1%. As to `Brc1ccc(-c2ccccc2)cc1`, the inhibition came to 27.1%. `Cc1ccc(OCC(=O)Nc2ccccc2C(=O)N2CCCC2)cc1`: the inhibition worked out at 1.03%. To `Cc1nnsc1S(=O)c1ccc(Cl)cc1` (stereo not given) belongs -4.16%. For the compound `Cc1nnsc1C(=O)Nc1ccc(Cl)cc1`, the inhibition was -9.77%.

Consider `Cc1cccc(-c2nc3cc([N+](=O)[O-])ccc3o2)c1`, for which the inhibition amounted to 4.61%. In the case of `COc1ccc(-c2[nH]nc3oc(=O)cc(C)c23)cc1`, the inhibition came out at 7.5%. For the compound `Cc1nc2ncccn2c1-c1csc(Nc2cccc(C(=O)O)c2)n1`, the inhibition is -13.4%. Turning to `CC1CCC(NS(=O)(=O)c2cccc3nsnc23)CC1` (stereo not given), the inhibition came out at 0.44%.

As for `CCC(C(=O)O)n1nnc(-c2ccc(-c3ccc(OC)cc3)cc2)n1` (stereo not given), the inhibition worked out at 28%. With `CCCCOc1ccc(-c2nnn(CC(=O)Nc3ncc(CC(=O)OCC)s3)n2)cc1`, the inhibition turned out to be 78.8%. As to `COc1cccc(C(=O)/C=C2\NCCc3cc(OC)c(OC)cc32)c1`, the inhibition was found to be 21.5%. `CCN1CCN(C(=O)N(c2ccccc2)c2ccccc2)CC1`: the inhibition is -28.4%.

For `NC(=O)CC(NC(=O)Cc1cccc2ccccc12)c1ccc(NCCN2CCCCC2)c([N+](=O)[O-])c1` (stereo not given), the inhibition is 3.25%. Take `OC(COC(c1ccc(F)cc1)c1ccc(F)cc1)CN1CCCC1` (stereo not given): the inhibition worked out at 1.01%. In the case of `OC1CCCN(CC(O)COC(c2ccc(F)cc2)c2ccc(F)cc2)C1` (stereo not given), the inhibition is -5%. Take `CCOC(=O)C1(CCOc2ccccc2)CCN(Cc2ccc(O)c(Cl)c2)CC1`: the inhibition was 63.3%. Regarding `CN1CCN(NC(=O)c2ccc(Cl)c(S(=O)(=O)Nc3ccc(Cl)cc3)c2)CC1`, the inhibition is -0.68%. With `CCCN(CC(=O)Nc1ccccc1C)C(=O)c1ccc(C(=O)c2ccccc2)cc1`, the inhibition is 18.4%.

A word on the inhibition: it is the change of the read-out against control, counted positive when it falls.
